Results: PubChem BioAssay (NCATS)
Records with an inconclusive call do not appear. Activity calls are given as the source filed them. Unless noted, the call rests on the fitted dose curve; in most records, active means well fitted curve in the direction sought with a large enough effect; inconclusive means small, poorly fitted or top-dose-only effect, or another doubt; inactive means no such curve, though single readings can be large; an effect the other way counts as inactive or inconclusive.

Tests used:
[1] = biological target: Thioredoxin reductase 1, cytoplasmic (Rattus norvegicus) (UniProt O89049); test: qHTS Assay for Substrates of Mammalian Selenoprotein Thioredoxin Reductase 1 (TrxR1) (AID 488772);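 further: series mostly up to about 57 µM; 0% is about no effect; a drop in NADPH fluorescence below the no-compound background marks a TrxR1 substrate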
Method in brief: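 In this dual-purpose format, potential substrates are identified from the first fluorescence read after selenite addition, not from the 8-minute delta. Rat enzyme is preincubated with NADPH and then with compound at ~22 deg C.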

[2] = biological target: Thioredoxin reductase 1, cytoplasmic (Rattus norvegicus) (UniProt O89049); test: qHTS Assay for Inhibitors of Mammalian Selenoprotein Thioredoxin Reductase 1 (TrxR1) (AID 488773); conditions: Potency: inhibition; further: nearly all actives have a fitted effect of over 40% in size; further: potency means the concentration at half of the fitted maximal effect
Method in brief: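 Inhibition is scored from the loss of NADPH fluorescence between first and last reads of an 8-min kinetic run. Selenite (400 uM) was the substrate, added after 15 min compound preincubation at room temperature.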

[3] = biological target: Flap endonuclease 1 (Homo sapiens) (UniProt P39748); test: qHTS Validation Assay for the Inhibitors of Human Flap endonuclease 1 (FEN1) (AID 488816); further: on the % scale 0 is the no-effect control and ±100 the full control effect
Method in brief: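 Enzyme reagent 10 nM; cpds pinned; 15 min RT preinc.; substrate 50 nM final; reads t=0 and 15 min; no-enzyme buffer wells as neg. control; normalized data, 4-parameter Hill fit.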

[4] = biological target: Methanococcus maripaludis chaperonin (MmCpn) (UniProt Q6LX38); test: High-Throughput Screening for Modulators of Cytosolic Chaperonin Activity: MmCpn Primary Screen (AID 488978);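 further: 50 nM MmCpn enzyme hydrolysing 30 µM ATP at 37 °C; 0% is about no effect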
Method in brief: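 MmCpn (50 nM final) was preincubated with compound 5 min at RT, then 30 uM ATP (final) was added and the reaction ran 10 min at 37C. ADP produced was detected by Transcreener HTRF (ex 320 nm; em 590/665 nm).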

[5] = biological target: Transient receptor potential cation channel subfamily V member 1 (Homo sapiens) (UniProt Q8NER1); test: HTS Assay for Compounds that Act as Enhancers of the Vanilloid Receptor 1 (AID 488979); further: 0% is about no effect
Method in brief: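 TRPV1 cells loaded with Fluo-8 calcium dye; compound added and Ca2+ signal (ex 480/em 520 nm) followed 3 min, then capsaicin at EC20 added and read 2 more min to detect enhancement.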

[6] = biological target: Thyrotropin receptor (Homo sapiens) (UniProt P16473); test: qHTS Assay for Antagonists of the Thyroid Stimulating Hormone Receptor (AID 488980); further: series mostly up to about 58 µM; 0% is about no effect
Method in brief: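 HEK293 cells transfected with human TSHR, suspended in HEPES-buffered HBSS with 70 uM RO 20-1724, were treated with compounds plus TSH at EC80 (4 nM final). cAMP was measured by competitive HTRF (cryptate anti-cAMP antibody, cAMP-d2 acceptor).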

[7] = biological target: D(1A) dopamine receptor (Homo sapiens) (UniProt P21728); test: HTS Assay for Allosteric Agonists of the Human D1 Dopamine Receptor: Primary Screen for Agonists (AID 488981); further: 0% is about no effect
Method in brief: (§1)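 Tetracycline-induced HEK293 Trex D1 cells with forced coupling to calcium, loaded with no-wash calcium dye; kinetic fluorescence read 180 s after compound addition for agonism, then a further 180 s after an EC20 dopamine challenge for potentiation.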

[8] = biological target: D(1A) dopamine receptor (Homo sapiens) (UniProt P21728); test: HTS Assay for Allosteric Agonists of the Human D1 Dopamine Receptor: Primary Screen for Antagonists (AID 488983);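 further: calcium flux response to an EC80 dopamine challenge measured with no-wash dye; nearly all actives have a fitted effect of over 65% in size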; further: potency means the concentration at half of the fitted maximal effect
Method in brief: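 Kinetic fluorescence at 1 cycle/sec tracked intracellular calcium in force-coupled, tetracycline-inducible HEK293 T-REx D1 cells. Loss of response to an EC80 dopamine dose, given 180 s after compound, marked antagonists.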

[9] = Validation screen for small molecules that induce genotoxicity in human embryonic kidney (HEK293T) cells expressing luciferase-tagged ELG1 (AID 493106); further: potency means the concentration at half of the fitted maximal effect
Method in brief: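 Cells were dispensed at 2,000 per well, then 23 nL compound or DMSO was pinned in. After 16 hr at 37 °C and 5% CO2, ONE-Glo reagent was added. Luciferase activity was measured following 30 min at room temperature.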

[10] = biological target: ATPase family AAA domain-containing protein 5 (Homo sapiens) (UniProt Q96QE3); test: Validation screen for small molecules that inhibit ELG1-dependent DNA repair in human embryonic kidney (HEK293T) cells expressing luciferase-tagged ELG1 (AID 493107); further: nearly all actives have a fitted effect of over 70% in size; further: potency means the concentration at half of the fitted maximal effect
Method in brief: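 Cells are dispensed in 1536-well format, then 5-fluorouridine and compound are pinned in. After a 16 hr incubation at 37 °C and 5% CO2, ONE-Glo is added and luciferase measured on a CCD imager.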

[11] = biological target: Thyrotropin-releasing hormone receptor (Homo sapiens) (UniProt P34981); test: qHTS for Small Molecule Agonists and Allosteric Enhancers of Human TRH Receptor: Validation Screen for Agonists (AID 493127;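 active means calcium activation more than 3 SD above the typical response in the agonist read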;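 further: intracellular calcium rise by fluo-8 fluorescence before TRH EC20 addition; 0% is about no effect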); conditions: TRH receptor agonist cell assay; at 2 µM; stronger effect = higher value
Method in brief: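 Compounds are added by online pintool to dye-loaded TRHR cells while fluorescence is recorded every second. A rise in calcium signal during the agonist read marks activation; a later 10 nM TRH addition (EC20) serves the separate enhancer mode.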

[12] = qHTS for Inhibitors of Cell Surface uPA Generation: Validation Assay (AID 493164);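 further: RAW 264.7 macrophage cells exposed to compound for 18 h; 0% is about no effect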
Method in brief: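 ATP-Lite luminescence read-out: ATP remains high when uPA activity-dependent LF translocation into the cytoplasm is blocked. RAW 264.7 cells, 18 h compound exposure at 37 C; 7-point titration, 2.45 nM to 38.3 uM final.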

[13] = Validation screen for small molecules that induce DNA re-replication in SW480 colon adenocarcinoma cells (AID 504364); further: potency means the concentration at half of the fitted maximal effect
Method in brief: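 Image-based qHTS: compounds were incubated with SW480 cells for 48 hr, nuclei stained with Hoechst, and per-nucleus fluorescence intensity scanned to flag cells with excess DNA content.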

[14] = biological target: M-phase phosphoprotein 8 (Homo sapiens) (UniProt Q99549); test: qHTS Validation Assay for Inhibitors for MPP8 Chromodomain Interactions with Methylated Histone Tails (AID 488949); further: nearly all actives have a fitted effect of over 55% in size; further: potency means the concentration at half of the fitted maximal effect
Method in brief: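 MPP8 (50 nM) was preincubated with biotinylated H3(1-18)K9me3 peptide (50 nM) in PBS pH 7.4, 0.01% Tween-20 for 30 min at room temperature, then with compounds for 30 min; binding was detected by AlphaScreen.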

[15] = biological target: Chromobox protein homolog 1 (Homo sapiens) (UniProt P83916); test: qHTS Validation Assay for Inhibitors of HP1-beta Chromodomain Interactions with Methylated Histone Tails (AID 488953); further: nearly all actives have a fitted effect of over 50% in size; further: potency means the concentration at half of the fitted maximal effect
Method in brief: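 Disruption of preformed HP1-beta:H3K9me3 peptide complexes (both 50 nM, PBS pH 7.4 with 0.01% Tween-20) is measured by AlphaScreen after 30 min compound exposure at room temperature, using streptavidin donor and nickel chelate acceptor beads at 10 ug/mL final.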

[16] = biological target: D(1A) dopamine receptor (Homo sapiens) (UniProt P21728); test: HTS Assay for Allosteric Agonists of the Human D1 Dopamine Receptor: Primary Screen for Potentiators (AID 488982); further: 0% is about no effect
Method in brief: as §1

[17] = biological target: Galactokinase (Homo sapiens) (UniProt P51570); test: qHTS Validation Assay for Inhibitors of Human Galactokinase (GALK) (AID 493189); further: 0% is about no effect
Method in brief: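 GALK (5 nM) with 35 uM ATP and 100 uM galactose in HEPES pH8.0, MgCl2, NaCl, DTT, BSA; 1 h at room temperature. Residual ATP read by Kinase-Glo Plus luminescence after 10 min.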

[18] = Nrf2 qHTS screen for inhibitors: Validation (AID 493153; active means well fitted inhibition curve with a large enough effect in the main read-out, with a control signal flat, not every such curve was filed as active; further: potency means the concentration at half of the fitted maximal effect); conditions: Potency: luciferase luminescence; viability change: measured here: cytotoxicity max response
Method in brief: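 A549 ARE_Fluc, 5% FBS OPTI-MEM; cpd titration, 18-24 h, 37°C/5% CO2. Read 1: CellTiter-Fluor (Ex 405/Em 525), cytotox. Read 2: luciferase lum, Nrf2 activity.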

[19] = biological target: ATP-dependent 6-phosphofructokinase (Trypanosoma brucei brucei) (UniProt O15648); test: qHTS Assay to Find Inhibitors of T. brucei phosphofructokinase: hit validation (AID 492961);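 further: luminescence reports ADP formed as PFK phosphorylates fructose-6-phosphate with ATP; series mostly up to about 51 µM; on the % scale 0 is the no-effect control and ±100 the full control effect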
Method in brief: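 Inhibition of parasite PFK is measured as reduced ADP formation, quantified via luciferase after ATP depletion. Assay used 0.1 mM ATP, 0.5 mM F6P, 1.25 nM enzyme, 45 min incubation.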

Chain of Methanococcus maripaludis chaperonin (MmCpn) (Q6LX38 1-543): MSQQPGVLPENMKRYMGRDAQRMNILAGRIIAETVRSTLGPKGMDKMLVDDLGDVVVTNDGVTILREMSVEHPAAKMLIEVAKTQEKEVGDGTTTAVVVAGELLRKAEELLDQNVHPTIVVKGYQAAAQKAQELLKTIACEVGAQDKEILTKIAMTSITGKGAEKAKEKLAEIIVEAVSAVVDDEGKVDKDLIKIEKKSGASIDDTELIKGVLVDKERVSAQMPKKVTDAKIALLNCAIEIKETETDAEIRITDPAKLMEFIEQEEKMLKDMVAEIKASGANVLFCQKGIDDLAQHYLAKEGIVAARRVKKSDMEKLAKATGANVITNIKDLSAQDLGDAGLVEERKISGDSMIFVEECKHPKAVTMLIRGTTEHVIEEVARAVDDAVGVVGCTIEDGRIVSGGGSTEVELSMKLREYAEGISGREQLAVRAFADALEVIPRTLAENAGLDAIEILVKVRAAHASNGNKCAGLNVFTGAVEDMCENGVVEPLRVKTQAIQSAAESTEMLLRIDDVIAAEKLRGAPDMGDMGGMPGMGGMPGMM
Chain of Thyrotropin-releasing hormone receptor (Homo sapiens) (P34981 whole entry, looked up): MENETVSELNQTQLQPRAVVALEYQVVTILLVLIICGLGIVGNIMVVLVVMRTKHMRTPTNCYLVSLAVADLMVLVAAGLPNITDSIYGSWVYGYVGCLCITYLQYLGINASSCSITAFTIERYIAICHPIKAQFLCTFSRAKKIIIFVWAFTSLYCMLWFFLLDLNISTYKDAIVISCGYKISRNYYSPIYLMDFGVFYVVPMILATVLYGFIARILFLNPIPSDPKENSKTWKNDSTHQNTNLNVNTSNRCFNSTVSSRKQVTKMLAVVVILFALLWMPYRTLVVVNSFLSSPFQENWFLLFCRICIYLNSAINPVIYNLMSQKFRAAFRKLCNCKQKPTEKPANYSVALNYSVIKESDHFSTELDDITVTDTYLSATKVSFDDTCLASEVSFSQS
Chain of Thyrotropin receptor (Homo sapiens) (P16473 whole entry, looked up): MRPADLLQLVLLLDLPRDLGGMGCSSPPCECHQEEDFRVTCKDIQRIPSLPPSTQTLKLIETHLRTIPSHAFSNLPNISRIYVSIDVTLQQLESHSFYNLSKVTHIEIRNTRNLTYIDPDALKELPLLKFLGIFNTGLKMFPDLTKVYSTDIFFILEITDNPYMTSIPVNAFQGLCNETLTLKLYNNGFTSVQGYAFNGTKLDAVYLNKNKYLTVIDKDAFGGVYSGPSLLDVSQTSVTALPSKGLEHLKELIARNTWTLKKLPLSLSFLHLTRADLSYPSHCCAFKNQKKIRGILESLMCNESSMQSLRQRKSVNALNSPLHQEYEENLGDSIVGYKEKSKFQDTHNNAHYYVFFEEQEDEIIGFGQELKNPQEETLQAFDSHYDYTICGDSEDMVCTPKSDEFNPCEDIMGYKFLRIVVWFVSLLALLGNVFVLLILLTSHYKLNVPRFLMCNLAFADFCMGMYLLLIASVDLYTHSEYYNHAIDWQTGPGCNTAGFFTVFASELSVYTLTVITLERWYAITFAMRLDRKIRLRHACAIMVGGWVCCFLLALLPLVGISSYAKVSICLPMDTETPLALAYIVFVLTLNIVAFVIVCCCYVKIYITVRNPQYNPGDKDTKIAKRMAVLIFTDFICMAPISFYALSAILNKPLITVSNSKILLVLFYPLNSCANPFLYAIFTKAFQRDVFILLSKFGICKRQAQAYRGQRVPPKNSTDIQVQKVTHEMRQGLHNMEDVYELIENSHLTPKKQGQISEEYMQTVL
Chain of Thioredoxin reductase 1, cytoplasmic (Rattus norvegicus) (O89049 whole entry, looked up): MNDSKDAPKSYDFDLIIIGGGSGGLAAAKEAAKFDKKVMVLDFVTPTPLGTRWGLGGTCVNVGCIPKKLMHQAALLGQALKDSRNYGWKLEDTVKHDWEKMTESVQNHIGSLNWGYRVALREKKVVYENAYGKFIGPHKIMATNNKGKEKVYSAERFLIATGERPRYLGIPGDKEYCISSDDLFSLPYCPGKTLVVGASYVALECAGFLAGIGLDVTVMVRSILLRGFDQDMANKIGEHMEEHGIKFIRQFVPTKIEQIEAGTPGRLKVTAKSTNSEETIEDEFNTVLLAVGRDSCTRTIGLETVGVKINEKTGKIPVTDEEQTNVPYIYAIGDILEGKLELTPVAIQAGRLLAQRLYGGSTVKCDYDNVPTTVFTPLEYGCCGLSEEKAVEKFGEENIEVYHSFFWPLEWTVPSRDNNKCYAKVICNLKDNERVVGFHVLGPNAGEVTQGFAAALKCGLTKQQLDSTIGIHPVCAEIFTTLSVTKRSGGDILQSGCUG
Chain of D(1A) dopamine receptor (Homo sapiens) (P21728 whole entry, looked up): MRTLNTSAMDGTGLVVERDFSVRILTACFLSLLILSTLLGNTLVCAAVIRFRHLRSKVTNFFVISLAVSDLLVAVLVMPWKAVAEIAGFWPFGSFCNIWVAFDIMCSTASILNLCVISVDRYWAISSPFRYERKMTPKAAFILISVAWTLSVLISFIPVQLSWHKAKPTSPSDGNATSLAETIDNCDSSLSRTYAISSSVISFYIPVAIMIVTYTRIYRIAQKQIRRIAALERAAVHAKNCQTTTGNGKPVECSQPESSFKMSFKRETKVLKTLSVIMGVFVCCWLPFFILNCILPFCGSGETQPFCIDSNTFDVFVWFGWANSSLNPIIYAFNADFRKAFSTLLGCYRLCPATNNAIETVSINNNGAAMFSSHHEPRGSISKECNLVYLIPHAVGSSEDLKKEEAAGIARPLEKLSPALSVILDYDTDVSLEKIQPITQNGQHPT
Chain of Galactokinase (Homo sapiens) (P51570 whole entry, looked up): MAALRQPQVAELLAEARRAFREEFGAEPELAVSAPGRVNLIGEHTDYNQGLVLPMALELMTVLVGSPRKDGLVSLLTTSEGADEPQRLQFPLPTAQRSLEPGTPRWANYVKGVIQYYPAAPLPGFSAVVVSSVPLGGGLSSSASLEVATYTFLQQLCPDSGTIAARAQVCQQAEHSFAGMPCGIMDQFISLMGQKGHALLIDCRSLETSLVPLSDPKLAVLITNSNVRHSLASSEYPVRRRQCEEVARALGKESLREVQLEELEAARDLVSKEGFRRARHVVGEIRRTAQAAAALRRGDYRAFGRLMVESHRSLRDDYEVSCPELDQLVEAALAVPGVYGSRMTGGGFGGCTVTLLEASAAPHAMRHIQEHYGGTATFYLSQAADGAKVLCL
Chain of Transient receptor potential cation channel subfamily V member 1 (Homo sapiens) (Q8NER1 whole entry, looked up): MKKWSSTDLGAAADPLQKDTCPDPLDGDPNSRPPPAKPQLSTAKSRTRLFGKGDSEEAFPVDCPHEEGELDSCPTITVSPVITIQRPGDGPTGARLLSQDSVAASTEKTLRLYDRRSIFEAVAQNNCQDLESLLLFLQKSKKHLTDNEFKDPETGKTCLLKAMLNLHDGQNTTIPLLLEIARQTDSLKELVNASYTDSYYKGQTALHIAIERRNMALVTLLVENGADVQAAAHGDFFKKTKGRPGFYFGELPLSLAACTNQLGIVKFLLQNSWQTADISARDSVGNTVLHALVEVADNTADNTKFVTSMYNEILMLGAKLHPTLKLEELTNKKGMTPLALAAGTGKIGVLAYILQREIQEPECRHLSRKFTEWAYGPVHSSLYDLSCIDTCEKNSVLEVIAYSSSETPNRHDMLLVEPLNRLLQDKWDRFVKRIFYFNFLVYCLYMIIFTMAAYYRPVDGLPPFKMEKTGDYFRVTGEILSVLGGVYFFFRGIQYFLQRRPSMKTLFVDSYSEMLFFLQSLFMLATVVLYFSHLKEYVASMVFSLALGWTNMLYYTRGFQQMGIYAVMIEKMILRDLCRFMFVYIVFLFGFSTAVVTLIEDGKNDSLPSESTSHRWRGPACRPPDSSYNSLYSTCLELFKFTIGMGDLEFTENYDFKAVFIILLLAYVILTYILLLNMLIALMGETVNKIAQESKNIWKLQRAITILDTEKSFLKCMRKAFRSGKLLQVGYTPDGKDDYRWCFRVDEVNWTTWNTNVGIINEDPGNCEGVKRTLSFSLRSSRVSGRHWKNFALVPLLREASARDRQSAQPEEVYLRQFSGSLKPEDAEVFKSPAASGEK
Chain of M-phase phosphoprotein 8 (Homo sapiens) (Q99549 whole entry, looked up): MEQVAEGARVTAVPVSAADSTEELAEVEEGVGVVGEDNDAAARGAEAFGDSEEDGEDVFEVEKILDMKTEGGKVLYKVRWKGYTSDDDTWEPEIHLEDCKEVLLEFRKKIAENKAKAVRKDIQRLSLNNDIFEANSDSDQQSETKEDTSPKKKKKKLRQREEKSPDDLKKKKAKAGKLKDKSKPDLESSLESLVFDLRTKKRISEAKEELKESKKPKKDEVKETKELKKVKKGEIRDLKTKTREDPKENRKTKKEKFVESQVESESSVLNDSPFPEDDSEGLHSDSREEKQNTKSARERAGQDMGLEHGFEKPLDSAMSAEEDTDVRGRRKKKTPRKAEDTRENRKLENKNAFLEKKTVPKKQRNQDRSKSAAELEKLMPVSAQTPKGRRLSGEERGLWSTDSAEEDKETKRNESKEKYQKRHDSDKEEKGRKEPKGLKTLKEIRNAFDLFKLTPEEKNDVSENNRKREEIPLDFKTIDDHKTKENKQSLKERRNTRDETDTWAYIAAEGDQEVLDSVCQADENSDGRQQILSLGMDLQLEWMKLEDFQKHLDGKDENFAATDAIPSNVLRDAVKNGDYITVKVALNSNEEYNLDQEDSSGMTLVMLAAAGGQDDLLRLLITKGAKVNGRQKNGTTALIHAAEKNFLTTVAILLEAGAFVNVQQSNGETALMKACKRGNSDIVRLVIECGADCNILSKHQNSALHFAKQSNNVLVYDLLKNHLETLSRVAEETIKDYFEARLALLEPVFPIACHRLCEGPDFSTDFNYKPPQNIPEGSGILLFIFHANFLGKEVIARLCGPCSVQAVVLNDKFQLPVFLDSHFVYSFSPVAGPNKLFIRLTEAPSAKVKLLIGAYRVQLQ
Chain of Chromobox protein homolog 1 (Homo sapiens) (P83916 whole entry, looked up): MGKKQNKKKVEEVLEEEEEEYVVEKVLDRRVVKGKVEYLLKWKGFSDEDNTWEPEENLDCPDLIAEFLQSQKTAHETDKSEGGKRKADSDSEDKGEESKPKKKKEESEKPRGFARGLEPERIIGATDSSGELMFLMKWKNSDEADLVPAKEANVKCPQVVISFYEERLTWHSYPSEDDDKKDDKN

COc1ccc2[nH]c3c(c2c1)CCNC3
inactive: outcome [1] | Potency [2] | Potency [3] | outcome [4] | outcome [5] | outcome [6] | Potency [7] | Potency [8] | Potency [9] | Potency [10] | activation [11] 1.56% | outcome [12] | Potency [13]

CC1(C(=O)O)C2CCC(O2)C1(C)C(=O)O (configuration not stated)
inactive: outcome [1] | Potency [2] | Potency [14] | outcome [4] | outcome [5] | outcome [6] | Potency [7] | Potency [16] | Potency [8] | activation [11] 0.438% | outcome [17] | Potency [13]
active: Potency [15] 0.0084 µM | Potency [9] 3.66 µM | Potency [10] 7.3 µM

COc1ccc2c(c1)C13CCCCC1C(C2)N(C)CC3 (configuration not stated)
inactive: outcome [1] | Potency [2] | Potency [15] | outcome [4] | outcome [5] | outcome [6] | Potency [7] | Potency [16] | Potency [8] | Potency [9] | Potency [10] | activation [11] 1.06% | Potency [18] | outcome [12] | outcome [17] | Potency [13]
4.34%: viability change [18]

C/C(O)=C(\C#N)C(=O)Nc1cc(Br)ccc1Br
inactive: outcome [1] | Potency [2] | Potency [14] | outcome [4] | outcome [5] | outcome [6] | Potency [7] | Potency [16] | Potency [8] | Potency [9] | activation [11] 0.0625% | outcome [12] | Potency [13]

CO[C@H]1CC=C2CCN3CCC4=C(CC(=O)OC4)[C@]23C1
inactive: outcome [1] | Potency [2] | Potency [14] | Potency [15] | outcome [4] | outcome [5] | Potency [7] | Potency [8] | Potency [9] | Potency [18] | outcome [12] | outcome [17] | Potency [13]
-2.68%: viability change [18]

N[C@@]1(C(=O)O)CC[C@@H](C(=O)O)C1
4.39%: viability change [18]
inactive: outcome [1] | Potency [2] | Potency [15] | outcome [4] | outcome [5] | outcome [6] | Potency [7] | Potency [16] | Potency [8] | Potency [9] | activation [11] -0.25% | Potency [18] | outcome [12] | Potency [13]

CCCN(CCC)CCc1c[nH]c2ccc(C(N)=O)cc12
1.24%: viability change [18]
inactive: outcome [1] | Potency [2] | Potency [14] | Potency [15] | outcome [4] | outcome [5] | outcome [6] | Potency [7] | Potency [8] | Potency [9] | Potency [10] | activation [11] 0% | Potency [18] | outcome [12] | outcome [17] | Potency [13]

C[C@]12Cc3cn4c(nc3C=C1CCC1C2CC[C@@]2(C)[C@H]1CC[C@@]2(O)C#N)nc1ccccc14 (some centres not stated)
inactive: outcome [1] | Potency [2] | Potency [15] | outcome [4] | outcome [5] | outcome [6] | Potency [7] | Potency [8] | Potency [9] | activation [11] -4.5% | outcome [12] | outcome [17]
active: Potency [10] 7.3 µM | Potency [13] 23.1 µM

COc1ccc2c(c1O)-c1cccc3c1[C@@H](C2)N(C)CC3
inactive: outcome [1] | Potency [2] | outcome [4] | Potency [7] | Potency [16] | Potency [9] | outcome [12]
active: Potency [8] 10 µM

CN(N=O)c1cc(O)ccc1O
inactive: outcome [1] | outcome [4] | outcome [5] | outcome [6] | Potency [7] | Potency [16] | Potency [8] | Potency [9] | Potency [10] | outcome [12] | outcome [17] | Potency [13]
active: Potency [2] 0.752 µM | Potency [14] 8.91 µM | Potency [15] 50.1 µM

O=S1(=O)N(CCN2CC=C(c3c[nH]c4cc(F)ccc34)CC2)c2cccc3c2N1CCC3
inactive: outcome [1] | Potency [2] | outcome [4] | outcome [5] | outcome [6] | Potency [7] | Potency [9] | outcome [12] | outcome [17]
active: Potency [15] 39.8 µM | Potency [18] 23.1 µM
-15.7%: viability change [18]

CCS(=O)(=O)Nc1cccc(C(=C2CCCCC2)c2cnc[nH]2)c1
inactive: outcome [1] | Potency [2] | Potency [3] | outcome [4] | outcome [5] | outcome [6] | Potency [7] | Potency [16] | Potency [8] | Potency [9] | activation [11] -5.69% | outcome [12] | outcome [17] | Potency [13]

NC(Cc1ccc(N(CCCl)CCCl)cc1)C(=O)O (configuration not stated)
active: Potency [15] 0.0067 µM
inactive: outcome [1] | Potency [3] | Potency [14] | outcome [4] | outcome [5] | outcome [6] | Potency [7] | Potency [16] | Potency [8] | Potency [10] | activation [11] -0.125% | outcome [12] | outcome [17] | Potency [13]

COc1ccc(CNC(=O)/C=C/c2ccc3[nH]cc(CCN(C)C)c3c2)cc1
-0.218%: viability change [18]
inactive: outcome [1] | Potency [2] | Potency [15] | outcome [4] | outcome [5] | outcome [6] | Potency [7] | Potency [16] | Potency [8] | Potency [9] | Potency [10] | activation [11] -0.312% | Potency [18] | outcome [12] | outcome [17] | Potency [13]

N=C(N)c1ccc(CS(=O)(=O)F)cc1
-1.04%: viability change [18]
inactive: outcome [1] | Potency [2] | Potency [15] | outcome [4] | Potency [7] | Potency [8] | Potency [9] | Potency [18] | outcome [12]

O=C1CC[C@@]2(O)C3Cc4ccc(O)c5c4C2(CCN3CC2CC2)[C@H]1O5 (some centres not stated)
inactive: outcome [1] | Potency [2] | Potency [14] | Potency [15] | outcome [4] | outcome [5] | outcome [6] | Potency [7] | Potency [16] | Potency [8] | Potency [19] | Potency [9] | Potency [10] | activation [11] 1.31% | outcome [12] | outcome [17] | Potency [13]

CCCCCCCCCCCCCC(=O)O[C@@H]1[C@@H](C)[C@@]2(O)[C@@H](C=C(CO)C[C@@]3(O)C(=O)C(C)=C[C@@H]23)C2C(C)(C)[C@@]21OC(C)=O (some centres not stated)
inactive: outcome [1] | Potency [2] | Potency [14] | Potency [15] | outcome [4] | outcome [5] | outcome [6] | Potency [7] | Potency [16] | Potency [8] | activation [11] 0.75% | Potency [18] | outcome [17] | Potency [13]
active: Potency [9] 0.0041 µM
-19.6%: viability change [18]
